We go through 9 compounds from PubChem BioAssay.

Values joined by “and” are separate entries in the source; they are usually repeats but may differ in a detail not shown here. Identical values can stand only once. Active and inactive are the calls of the source. Cut-off read from the data, not from the text of the source, unless noted: active = nuclear beta-catenin stimulation mostly above about 4.2% (no sharp cut-off); inactive = mostly below about 10%.

Test [1] can be described thus: Wnt pathway potentiators raising nuclear beta-catenin – imaging, WNT3A-conditioned medium, mouse C2C12, NPC library, primary screen (AID 1117326). To be noted: stronger effect = higher value.
A short description of test [2]: stimulators of insulin release from INS-1E, primary screen, cell-based, 5 mM glucose, NPC library (AID 1117329;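 active = compound raises insulin release from rat beta cells at 5 mM glucose, no numeric limit stated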). The settings on record: rat INS-1E insulin secretion, at 10 µM, stronger effect = higher value.
Test [3] in a line: GLP1 release stimulators, primary, NCI-H716, NPC library (AID 1117341;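 active = compound raises GLP1 secretion from the human gut endocrine cells, with no numeric limit stated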). The settings on record: NCI-H716 cells, at 10 µM, stronger effect = higher value.
Test [4] in a line: viability loss with induced miR-34 in A549 – imaging, A549 dox-inducible miR-34, nuclei and caspase counts, primary screen (AID 1347080;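 active = compounds whose cell count with miR-34 switched on is under 0.7 times the count with it off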). The settings on record: A549 miR-34 inducible, Hoechst nuclei count, 48 h.
Test [5] can be described thus: MELAS cybrid and Rieske KO viability enhancers – cell-based, MELAS cybrids, Rieske KO mouse fibroblasts, CellTiter-Glo, primary screen (AID 1508586;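 active = mean z-score across replicates of 1.96 or higher in either the MELAS or the Rieske mutant cell line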;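 note: z relative to plate mean and SD of compound and empty wells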). The settings on record: low glucose. Background: ATP-based viability assays read luminescence as a measure of living cells.
Test [6] in a line: galactose survival enhancers in mitochondrial complex I cybrids – cell-based, galactose medium, ATP luminescence, primary screen (AID 1645843;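 active = z-score of at least 1.8 in each of two replicates, scored against plate mean and spread of sample wells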;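 note: positive z means more ATP and so rescue of galactose-driven cybrid death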). To be noted: complex I mutant cybrid cells, 72 h, stronger effect = higher value.
Test [7] is described as follows: growth inhibition of GSK3B-pretreated HCT116 cells – cell-based, CellTiter-Glo, 0.2 to 20 µM (AID 1117336;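 active = compounds lowering colon cancer cell viability after pretreatment blocking the GSK3B kinase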). The settings on record: HCT116 viability after GSK3B inhibitor, at 20 µM, stronger effect = higher value.
The nature of test [8]: inhibition of endothelial tube formation, primary screen, imaging, VEGF stimulated, CD31 staining, tube area, NPC library (AID 1117340;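 active = compound that reduces growth-factor-driven endothelial tube area in a mixed cell culture, no cutoff stated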). The settings on record: VEGF-stimulated ADSC/ECFC co-culture, at 10 µM, stronger effect = higher value.
The nature of test [9]: HCT116 colon cancer cell growth inhibition, primary screen, CellTiter-Glo luminescence, NPC library (AID 1117342;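 active = compounds that lower survival of HCT116 colon cancer cells in the luminescence readout, no numeric limit stated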). The settings on record: at 20 µM (top of the series).
The nature of test [10]: reduced SW480 viability measured with CellTiter-Glo, NPC library, primary (AID 1117343;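 active = compounds that lower viability of the colon cancer cells in the luminescence readout, with no numeric limit stated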). The settings on record: CellTiter-Glo luminescence; at 20 µM (top of the series) unless noted.
Test [11] in a line: NPC library primary testing for decreased DLD-1 cell viability via CellTiter-Glo (AID 1117346;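 active = compounds that lower survival of DLD-1 colon cancer cells in the luminescence readout, no cutoff given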). To be noted: DLD-1 viability, CellTiter-Glo luminescence; at 20 µM (top of the series).
The nature of test [12]: P. berghei load reduction in hepatocytes – cell-based, HepG2, luciferase luminescence, HepG2 viability, primary screen (AID 624349; in the data active = parasite load remaining mostly below about 12%, no sharp cut-off; inactive = mostly above about 10%;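 note: 100% = mean of DMSO negative control wells on the same plate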). The settings on record: P. berghei liver stage in HepG2, luciferase luminescence, concentration not given here; parasite load remaining: stronger effect = lower value; viability: measured here: HepG2 viability without parasites.
Test [13] has as its target 6-phosphogluconate dehydrogenase, decarboxylating (Homo sapiens) (UniProt P52209). The experiment in a line: inhibition of human phosphogluconate dehydrogenase – biochemical, recombinant enzyme, NADPH absorbance, primary screen (AID 1159550;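 active = at least 20% inhibition of 6-phosphogluconate dehydrogenase activity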). The settings on record: recombinant 6PGD, NADPH absorbance 341 nm; at 10 µM; stronger effect = higher value.
Test [14] is described as follows: EMT-state selective cytotoxicity in co-culture – imaging, PC-3E GFP, TEM4-18 mCherry, primary screen (AID 1345086;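 active = compounds killing one labelled cell type while sparing the other, by normalised counts and ratio limits, not self-fluorescent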;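 note: cells exposed to compound for 72 h before imaging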;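 for red/green cell ratio (normalised): normalised mesenchymal count divided by normalised epithelial count so high means epithelial killing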). The settings on record: PC-3E GFP / TEM4-18 mCherry co-culture, imaging cell counts, at 1 µM.
Where [15] appears, read: stronger effect = lower value, cell number ratio, induced over uninduced.
[16] abbreviates: measured here: relative caspase fold change +Dox/-Dox.
[17] abbreviates: measured here: total cells with miR-34 induction, stronger effect = lower value.
Setting [18] is: measured here: total cells without miR-34 induction.
Setting [19] is: MELAS cybrid survival, CellTiter-Glo 48 h, stronger effect = higher value.
[20] abbreviates: Rieske KO mouse fibroblast survival, CellTiter-Glo 72 h.

6-phosphogluconate dehydrogenase, decarboxylating (Homo sapiens), sequence (P52209 whole entry, looked up): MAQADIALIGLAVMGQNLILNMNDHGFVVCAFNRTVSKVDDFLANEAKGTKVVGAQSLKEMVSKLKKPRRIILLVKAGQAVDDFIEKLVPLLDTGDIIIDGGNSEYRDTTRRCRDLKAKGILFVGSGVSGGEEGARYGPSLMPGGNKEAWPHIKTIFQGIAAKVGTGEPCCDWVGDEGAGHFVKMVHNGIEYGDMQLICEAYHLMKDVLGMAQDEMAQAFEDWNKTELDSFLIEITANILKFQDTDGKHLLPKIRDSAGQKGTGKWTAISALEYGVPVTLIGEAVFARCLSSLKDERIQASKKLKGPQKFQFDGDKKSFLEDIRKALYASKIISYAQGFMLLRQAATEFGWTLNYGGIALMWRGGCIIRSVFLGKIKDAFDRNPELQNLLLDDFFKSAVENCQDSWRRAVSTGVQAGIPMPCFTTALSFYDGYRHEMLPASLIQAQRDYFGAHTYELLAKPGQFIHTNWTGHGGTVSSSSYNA

In the case of `CNS(=O)(=O)CCc1ccc2[nH]cc(C3CCN(C)CC3)c2c1`, the nuclear beta-catenin stimulation in test [1] (at 10 µM) is 0.7% (inactive); in test [1] (stimulation, at 2 µM) it was 0.4%. Besides, the insulin secretion stimulation in test [2] was 0.5% (inactive). In [3], the GLP1 secretion stimulation was -4.5% (inactive). Moreover, the fold change in [4] (setting [15]) was 1.03 (inactive) and 0.889 (inactive); in test [4] (setting [16]) it was 0.856 and 0.863. Moreover, the cell count in test [4] (setting [17]) is 10300 and 7800; in [4] (setting [18]), 9960 and 8780. The z-score in test [5] (setting [19]) was -0.419 (inactive); in test [5] (setting [20]), 0.51; in test [6] it was -0.035 (inactive).
As to `CCOC(=O)c1ccccc1O`, the nuclear beta-catenin stimulation was 1.4% (inactive) in [1] (at 10 µM) and 8.4% in test [1] (stimulation, at 2 µM). In test [7], the viability decrease is 4.2% (inactive). In addition, in test [8], the tube area decrease was -12.2% (inactive). Further, in test [9], the inhibition of viability is 3.3% (inactive). The viability decrease (inhibition) was -4.5% (inactive) in test [10] and -2.7% (inactive) in [11].
As to `CCCCCCOC(=O)c1cccnc1`, the nuclear beta-catenin stimulation in test [1] (at 10 µM) was 5.7% (inactive); in [1] (stimulation, at 2 µM), 1.5%. Further, the insulin secretion stimulation in test [2] was -1.25% (inactive). Moreover, the GLP1 secretion stimulation in [3] is -0.9% (inactive).
The matching figures for `O=C(OCc1ccccc1)c1cccnc1`: -0.5% (inactive), -2.3%, 0.3% (inactive) and -1.9% (inactive).
On to `Cc1cc(OI)c(C(C)C)cc1-c1cc(C(C)C)c(OI)cc1C`, for which the nuclear beta-catenin stimulation in test [1] (at 10 µM) is 0% (inactive); in test [1] (stimulation, at 2 µM), 5.1%. For the same compound, the viability decrease in test [7] is 13.9% (inactive). Besides, the tube area decrease in test [8] is 4.7% (inactive). In test [9], the inhibition of viability is -41.6% (inactive). Besides, the viability decrease (inhibition) in test [10] is 10.4% (inactive); in test [11], 18.8% (inactive).
As to `CC(COc1ccccc1)NN` (configuration not stated), the nuclear beta-catenin stimulation is 1.8% (inactive) in test [1] (at 10 µM) and 5.4% in [1] (stimulation, at 2 µM). Besides, the viability decrease in test [7] was 26.7% (inactive). Besides, the tube area decrease in test [8] was 1.6% (inactive). The inhibition of viability in test [9] is 8% (inactive). In addition, the values for the viability decrease (inhibition) in test [10] and in test [11] were 19.2% (inactive) and 7.4% (inactive), respectively.
What is called viability is the share of living cells, or the viability signal relative to a control. For `O=C(CCCN1CCC(O)(c2cccc(C(F)(F)F)c2)CC1)c1ccc(F)cc1`, the parasite load remaining in test [12] is 27% (inactive). The compound further displayed a viability in [12] of 66%. The nuclear beta-catenin stimulation in test [1] (at 10 µM) was 14.8% (inactive); in test [1] (stimulation, at 2 µM) it was -1.1%. Besides, the insulin secretion stimulation in [2] was -0.35% (inactive). Moreover, the GLP1 secretion stimulation in test [3] was 5.6% (inactive). The fold change in test [4] (setting [15]) is 1.01 (inactive) and 0.873 (inactive); in [4] (setting [16]), 0.77 and 1.63. The cell count in [4] (setting [17]) is 10300 and 9050; in test [4] (setting [18]) it was 10200 and 10400. For the same compound, the z-score in test [5] (setting [19]) is -0.508 (inactive); in test [5] (setting [20]), -1.07; in [6], -1 (inactive) and -0.885 (inactive).
One may read the inhibition as the drop in the measured response relative to a control, in per cent. Consider `Cc1ccc(O)cc1`, for which the parasite load remaining in test [12] is 125% (inactive) and 76.1% (inactive). Further, the viability in test [12] was 68.3% and 96.4%. The nuclear beta-catenin stimulation was 0.9% (inactive) in test [1] (at 10 µM) and 13.3% in [1] (stimulation, at 2 µM). Moreover, the viability decrease in test [7] was 4.4% (inactive). Also, the tube area decrease in test [8] was -11.8% (inactive). The inhibition of viability in test [9] was 13.6% (inactive). The viability decrease (inhibition) in test [10] is -6.4% (inactive); in test [11], -0.4% (inactive). Moreover, the inhibition in [13] is -1.83% (inactive). For the same compound, in test [14] (actives lie on both sides, counts scaled to control wells, 1 = unselective), the red/green cell ratio (normalised) is 1.31 (inactive). The normalised cell number amounted to 1.05 in test [14] (measured here: epithelial PC-3E GFP cell survival) and 1.37 in test [14] (measured here: mesenchymal TEM4-18 mCherry cell survival). Moreover, the fold change is 0.843 (inactive) in test [4] (setting [15]) and 3.01 in test [4] (setting [16]). The cell count came out at 10700 in test [4] (setting [17]) and 12700 in test [4] (setting [18]).
For the compound `Cc1c(N)cccc1C(F)(F)F`, the nuclear beta-catenin stimulation was 0.9% (inactive) in test [1] (at 10 µM) and 5.4% in test [1] (stimulation, at 2 µM). The viability decrease in [7] is 2.8% (inactive). For the same compound, the tube area decrease in test [8] was 5.6% (inactive). Besides, in [9], the inhibition of viability is 11.2% (inactive). The viability decrease (inhibition) is 1.3% (inactive) in test [10] and 6.9% (inactive) in test [11].
